According to PubChem BioAssay (Tox21):
Records with an inconclusive call do not appear. Where a call stands in place of a potency, no number is given. Unmarked numbers belong to inactive results. Active and inactive are the calls of the source. Calls come from the whole dose curve; as a rule, active = well fitted inhibition curve with a large enough effect in the repeat runs; inconclusive = weak or mixed curves; inactive = no such curve, though single readings can be large or run the other way.

Molecular target: Estrogen receptor (Homo sapiens) (UniProt P03372)
Sequence (P03372 whole entry, looked up): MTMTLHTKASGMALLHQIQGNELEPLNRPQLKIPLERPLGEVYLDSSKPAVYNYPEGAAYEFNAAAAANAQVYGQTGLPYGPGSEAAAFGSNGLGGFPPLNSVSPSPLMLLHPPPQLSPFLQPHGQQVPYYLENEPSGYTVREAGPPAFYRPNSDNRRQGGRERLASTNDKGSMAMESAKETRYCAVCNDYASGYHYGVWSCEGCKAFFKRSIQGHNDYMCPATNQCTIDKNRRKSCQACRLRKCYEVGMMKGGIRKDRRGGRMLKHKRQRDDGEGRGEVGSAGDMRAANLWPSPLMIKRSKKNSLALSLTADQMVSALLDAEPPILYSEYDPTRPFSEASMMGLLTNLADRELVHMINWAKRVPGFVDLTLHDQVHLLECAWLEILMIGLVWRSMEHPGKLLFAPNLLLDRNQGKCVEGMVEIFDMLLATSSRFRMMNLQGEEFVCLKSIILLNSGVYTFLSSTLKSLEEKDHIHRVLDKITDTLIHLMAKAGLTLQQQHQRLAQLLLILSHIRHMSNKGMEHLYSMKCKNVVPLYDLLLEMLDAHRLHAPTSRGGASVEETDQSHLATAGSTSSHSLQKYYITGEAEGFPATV
Experiment: qHTS assay to identify small molecule antagonists of the estrogen receptor alpha (ER-alpha) signaling pathway using the BG1 cell line in the presence of 0.1 nM 17-beta-estradiol (AID 1259244); note: nearly all actives have a fitted effect of over 50% in size
Settings: VM7Luc4E2 (BG1) ERE-luciferase, antagonist mode, 0.1 nM E2, 22 h; series mostly up to 92.4 µM
Text: National Center for Advancing Translational Sciences [NCATS]
NIH Chemical Genomics Center [NCGC]
U.S. Environmental Protection Agency [EPA]
National Institutes of Environmental Health Sciences [NIEHS]
National Toxicology Program [NTP]
U.S. Food and Drug Administration [FDA]
Estrogen receptor (ER), a member of the nuclear hormone receptor plays an important role in development, metabolic homeostasis and reproduction. Two subtypes of ER, ER-alpha and ER-beta, have similar expression patterns with some uniqueness in both types. Endocrine disrupting chemicals (EDCs) and their interactions with steroid hormone receptors like ER causes disruption of normal endocrine function. Therefore, it is important to understand the effect of environmental chemicals in ER signaling pathway. For identifying ER antagonists, VM7Luc4E2 cell line was used to screen against Tox21 compound libraries.
VM7Luc4E2 cell line (provided by Denison MS, University of California) endogenously express full-length ER-alpha and is stably transfected with a plasmid containing four estrogen responsive elements (ERE) upstream of a luciferase reporter gene. The current screening for identification of ER-alpha inhibitors against Tox21 compound libraries used lower concentration (0.1 nM) of 17beta-Estradiol as a stimulator.
Tox21 Assay Protocol Summary:
VM7Luc4E2 cells were cultured in phenol red free assay medium containing 10% charcoal stripped FBS for 5 days prior to the assay. The cells were dispensed at 4,000 cells/well in 4 uL of assay medium into white wall/solid-bottom 1536-well plates (Corning Life Sciences, Corning, NY) using a Multidrop Combi (ThermoFisher Scientific, Waltham, MA) dispenser. After the assay plates were incubated at 37C and 5% CO2 for 24 hr, 23 nL of compounds dissolved in DMSO, positive controls or DMSO only was transferred to the assay plates by a Pintool station (Kalypsys, San Diego, CA). The transfer of compounds was followed by the addition of 1 uL of 0.1 nM (final concentration) agonist (17beta-Estradiol)/assay medium using a Flying Reagent Dispenser (FRD, Aurora Discovery, San Diego, CA). The plates were incubated at 37C and 5% CO2 for 22 hr. For luciferase reporter gene assay, 4 uL of ONE-Glo reagent (Promega Corporation, Madison, WI) was added to each well using the FRD and after 30 min incubation at room temperature luminescence intensity was measured using ViewLux plate reader (PerkinElmer, Shelton, CT).
Potency is the fitted concentration of half-maximal effect.

Row | Structure (SMILES) | Potency | activity change, negative = inhibition
1 | CCCNC(C)(C)COC(=O)c1ccccc1 | inactive | 
2 | O=C1N(c2ccccc2)c2ccccc2C1(Cc1ccncc1)Cc1ccncc1 | inactive | 
3 | C=C(C)C(=O)OCCOP(=O)(O)O | inactive | 
4 | O=C(C(Cl)Cl)N1CCOC12CCCCC2 | inactive | 
5 | CCOc1ccccc1N | 30.4 µM (active) | 
6 | CC(C)CCCCCCc1ccc(OCCOCCO)cc1 | inactive | 
7 | CCCCC(CC)COC(=O)COc1cc(Cl)c(Cl)cc1Cl (stereo not given) | inactive | 
8 | CCCCCCC | inactive | 
9 | CCOC(=O)NCCC[Si](OCC)(OCC)OCC | inactive | 
10 | CC1(C)O[C@@H]2C[C@H]3[C@@H]4CCC5=CC(=O)CC[C@]5(C)[C@@]4(F)[C@@H](O)C[C@]3(C)[C@]2(C(=O)CCl)O1 | inactive | 
11 | N#CSCC(=O)O | inactive | 
12 | Cc1cc(S(=O)(=O)O)c(N)cc1Cl | inactive | 
13 | Cc1nnc(SCC2=C(C(=O)O)N3C(=O)[C@@H](NC(=O)Cn4cnnn4)[C@H]3SC2)s1 | inactive | 
14 | C[C@@H]1CN(c2c(F)c(F)c3c(=O)c(C(=O)O)cn(C4CC4)c3c2F)C[C@H](C)N1 |  | 0.469% [at 19 µM]
15 | CCN(CC)CCNC(=O)COc1ccc(Cl)cc1 | inactive | 
16 | CC1=C(CC(=O)O)c2cc(F)ccc2/C1=C\c1ccc(S(C)(=O)=O)cc1 | inactive | 
17 | C[C@@H]1CN(c2c(F)c(N)c3c(=O)c(C(=O)O)cn(C4CC4)c3c2F)C[C@H](C)N1 |  | -0.515% [at 19 µM]
18 | COC(=O)N[C@H](C(=O)N[C@@H](Cc1ccccc1)[C@@H](O)CN(Cc1ccc(-c2ccccn2)cc1)NC(=O)[C@@H](NC(=O)OC)C(C)(C)C)C(C)(C)C | inactive | 
19 | O=C1CCCc2ccccc21 | inactive | 
20 | O=c1[nH]c(=O)n([C@H]2C[C@H](O)[C@@H](CO)O2)cc1C(F)(F)F | inactive | 

Row | Structure (SMILES) | Potency | activity change, negative = inhibition
21 | CC(C)C1=CC2=CC[C@@H]3[C@](C)(CCC[C@@]3(C)C(=O)O)[C@H]2CC1 | inactive | 
22 | COc1cc(C)ccc1C(C)C | inactive | 
23 | C=CCCCCCCCCO | inactive | 
24 | Clc1cccc(-c2cc(Cl)cc(Cl)c2)c1 | inactive | 
25 | O=C1CCN(c2ccccc2)N1 | inactive | 
26 | CC(C)(CO)[C@@H](O)C(=O)NCCC(=O)O | inactive | 
27 | OCc1c2ccccc2cc2ccccc12 | inactive | 
28 | CCOc1ccc2nc(N)sc2c1 | inactive | 
29 | OCCN(CCO)c1ccccc1 | inactive | 
30 | FC(F)(F)C(Cl)(Cl)Cl | inactive | 
31 | NC(=O)NS(=O)(=O)c1ccc(Cl)cc1 | inactive | 
32 | FC(F)(F)c1ccccc1 | inactive | 
33 | CC(C)c1ccccc1 | inactive | 
34 | CN1CCN(C2=Nc3cc(F)ccc3Cc3ccccc32)CC1 | inactive | 
35 | O=C(O)c1ccccc1Nc1cc(Cl)ccc1C(=O)O |  | -11% [at 19 µM]
36 | CC1(O)CSC(C)(O)CS1 (stereo not given) | inactive | 
37 | O=Cc1ccc(F)c(Br)c1 | inactive | 
38 | CS(=O)(=O)c1ccc([C@@H](O)[C@@H](CF)NC(=O)C(Cl)Cl)cc1 | inactive | 
39 | NS(=O)(=O)c1cc(-c2nn[nH]n2)c(NCc2cccs2)cc1Cl | inactive | 
40 | CCN(CC)CCOc1ccc(Cc2ccccc2)cc1 | inactive | 
